High-throughput results deposited in PubChem BioAssay by The Scripps Research Institute Molecular Screening Center.
TEAD-YAP inh = TEAD-YAP interaction inhibition | AID 1259422 | HEK-TIYL cells, TEAD-Gal4/YAP UAS-luciferase luminescence | 640,000 tested, 1.4% active | inhibition, % at 9.12 µM; in the data active = inhibition above about 32%;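 also: 0% = median of test compound wells and 100% = reference inhibitor wells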
GPR151 activ = activators of human GPR151; PathHunter beta-arrestin GPR151 cells, luminescence; activation, % at 11.2 µM; 650,000 tested, 1% active; in the data active = activation above about 4.9%;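 also: 0% = median of compound wells and 100% = cells with positive control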
FBW7 act = activators of human E3 ligase FBW7; Q969H0; AlphaScreen FBW7–phospho-cyclin E peptide binding, activator screen; normalized activity (activation), % at 26.1 µM; 650,000 tested, 0.13% active; AID 1259310; in the data active = normalized activity above about 1.9%;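 also: purified mutant Fbw7 with reduced substrate affinity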
Target sequence (Q969H0 whole entry, looked up): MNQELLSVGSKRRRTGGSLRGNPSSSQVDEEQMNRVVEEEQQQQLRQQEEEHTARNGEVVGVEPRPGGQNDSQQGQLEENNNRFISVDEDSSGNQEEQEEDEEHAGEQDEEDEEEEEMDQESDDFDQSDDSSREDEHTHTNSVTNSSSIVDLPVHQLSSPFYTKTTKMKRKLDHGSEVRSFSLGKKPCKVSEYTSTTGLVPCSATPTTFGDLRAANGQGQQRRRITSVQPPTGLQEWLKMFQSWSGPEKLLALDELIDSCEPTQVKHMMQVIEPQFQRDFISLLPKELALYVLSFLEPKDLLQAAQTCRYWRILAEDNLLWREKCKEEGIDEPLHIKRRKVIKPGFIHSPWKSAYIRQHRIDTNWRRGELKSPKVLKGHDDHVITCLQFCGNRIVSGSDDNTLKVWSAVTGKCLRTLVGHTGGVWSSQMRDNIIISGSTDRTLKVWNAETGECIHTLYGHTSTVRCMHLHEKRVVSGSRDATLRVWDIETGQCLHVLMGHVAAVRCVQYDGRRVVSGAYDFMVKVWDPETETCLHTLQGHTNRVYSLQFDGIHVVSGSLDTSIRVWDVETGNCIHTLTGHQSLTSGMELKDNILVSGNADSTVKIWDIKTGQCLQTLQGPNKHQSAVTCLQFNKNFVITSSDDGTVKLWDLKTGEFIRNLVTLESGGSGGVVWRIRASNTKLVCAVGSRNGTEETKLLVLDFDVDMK
MITF inh = blocks human microphthalmia-associated transcription factor; O75030; AlphaScreen MITF homodimerization, bead proximity signal; inhibition, % at 2.6 µM; 650,000 tested, 0.91% active; in the data active = inhibition above about 50%;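 also: 0% = vehicle wells with protein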
Active calls of the source: *. A selection: hits, their analogues and other compounds. The true share with any hit is near 3.5%.

SMILES	TEAD-YAP inh	GPR151 activ	FBW7 act	MITF inh
CCOC(=O)c1cc2cccc(Cl)c2[nH]1	-5.7	-0.3	0.1	-4.6
N=C1S/C(=C\c2ccc(OCc3ccccc3F)cc2)C(=O)N1c1ccc(F)cc1	-2.2	0.5	0.1	6.4
Cc1ccc(S(=O)(=O)/N=C2/NC(=O)/C(=C/c3ccco3)S2)cc1	0.5	1.0	0.0	8.6
CCOC(=O)c1[nH]c(C)c(C(=O)Nc2ccccc2)c1C	-13.6	-0.5	0.0	3.4
CCn1c(CN2CCN(c3ccccc3)CC2)nc2c1c(=O)n(C)c(=O)n2C	45.5*	2.1	-0.2	0.4
COc1cccc2sc(=NC(=O)c3nc4ccccc4s3)n(C)c12	70.9*	-0.2	-0.1	-5.3
COC(=O)C(Cc1c[nH]c2ccccc12)NC(=O)C(C)C (configuration not stated)	2.7	1.0	0.0	24.0
Oc1ccc(Br)cc1/C=N/Nc1ncnc2nc[nH]c12	71.8*	-2.2	-0.5	75.0*
O=c1c(=NNc2ccccc2Cl)c(=O)c2ccccc12	57.8*	0.7	0.0	-0.6
OCCNCc1ccccc1OCc1ccc(F)cc1	-4.7	-1.2	0.1	-2.3
Cc1ccc([N+](=O)[O-])cc1S(=O)(=O)N1CCC(Cc2ccccc2)CC1	-5.4	0.0	-0.3	0.9
Cc1nc(NCc2cnn(C)c2)sc1-c1ccn(CC2COc3ccccc3O2)n1 (configuration not stated)	-22.5	0.5	-0.3	0.2
COc1cc2nc(Oc3ccccc3)nc(Nc3cc(OC)c(OC)c(OC)c3)c2cc1OC	56.4*	4.9	0.2	9.8
O=C(NC(=S)Nc1ccc(Cl)cn1)c1ccccc1[N+](=O)[O-]	-12.1	-0.7	0.4	21.3
Clc1ccc(COc2ccccc2C2N(c3ccccc3)N=C(c3ccccc3)N2c2ccccc2)cc1 (configuration not stated)	85.1*	0.0	0.4	19.7
COc1ccc(Nc2nc(Cl)nc(NCCC3=CCCCC3)n2)cc1Cl	1.0	0.6	-0.1	14.0
CC(C)(C)NC(=O)N1c2ccccc2CC1C(N)=O (configuration not stated)	1.8	-1.5	0.1	2.3
COCCCNCCCOc1c(Cl)cc(C)cc1Br	51.1*	0.1	0.1	50.0
Oc1c(Br)cc(Br)cc1/C=N/Nc1ccccn1	17.8	-0.6	0.2	26.5
O=C(O)c1cc2c3c(c1)C1C=CCC1C(c1ccc(Cl)cc1)N3CC1CC=CC21 (configuration not stated)	3.9	-0.8	0.0	87.6*
O=C(O)c1cccc(NS(=O)(=O)/C=C/c2ccccc2)c1	10.2	-1.2	0.1	11.4
CCC(=O)N/N=C(\C)CC(=O)Nc1ccc2c(c1)OCCO2	-12.1	-0.4	-0.1	-7.5
CCN1/C(=C/c2cccc[n+]2C)Sc2ccccc21	46.5*	2.4	0.0	-2.4
CCc1ccc(C(Nc2ccccn2)c2ccc3cccnc3c2O)cc1 (configuration not stated)	84.0*	0.7	-1.1	27.7
O=C(NC1CC1)c1ccc(-c2nc(NCCO)c3ncn(-c4ccccc4)c3n2)cc1	67.8*	-0.1	0.3	10.0
SMILES	TEAD-YAP inh	GPR151 activ	FBW7 act	MITF inh
Cc1ccccc1CSc1nc(-c2cccs2)ccc1C#N	53.1*	0.4	-0.1	-6.0
CCCC(=O)N1CCN(c2ccc(NC(=O)c3ccc(Br)o3)cc2)CC1	59.8*	-1.6	0.0	2.4
CCC(=O)Nc1nc2c(s1)C(=O)CC(c1ccccc1)C2 (configuration not stated)	52.1*	-0.3	-0.1	-3.1
Cc1nc2nc(CC(=O)NCc3ccccc3)nn2c(C)c1Cc1cccc(Cl)c1	55.5*	-0.2	0.0	-3.7
N#C/C(=C\c1ccc(O)c(O)c1)c1nc(-c2ccc3c(c2)OCO3)cs1	18.2	0.2	-0.3	58.0*
CC(C)CC(C(=O)NCc1cccs1)N1Cc2ccccc2C1=O (configuration not stated)	-6.2	0.6	-0.2	-9.3
Cc1ccc2[nH]c(SCc3ccccc3F)nc2c1C	-61.2	-0.6	0.0	0.1
COc1ccc(CCNC(=O)c2csc(Nc3ccc(N4CCOCC4)cc3)n2)cc1	71.4*	1.2	0.2	14.2
COC1(OC)N=C(N)C2(C#N)C(c3ccc4c(c3)OCO4)C12C#N (configuration not stated)	5.6	1.5	-0.2	48.0
O=[N+]([O-])c1ccc(OCCCN2CCCCCC2)cc1	6.6	0.0	0.1	29.9
Cc1ccc(C(=O)N2CCCc3ccccc32)cc1C	-11.7	-0.6	0.0	3.6
CC(C)CNc1ncnc2ccc(Br)cc12	42.3*	0.6	-0.1	-5.3
O=C(Nc1ccc(N2CCOCC2)cc1)c1ccnc(NCCN2CCOCC2)c1	7.7	-1.0	-0.2	29.2
COc1cc(CN2CCCC2)c([N+](=O)[O-])cc1OC	-5.7	-0.2	-0.1	-3.7
COc1cccc(CNc2ncc(-c3cccc(OC)c3)n2C)c1	54.1*	3.0	-0.4	36.3
Cc1cc2nc3s/c(=C/c4cc5c(cc4[N+](=O)[O-])OCO5)c(=O)n3c2cc1C	-5.5	1.9	0.0	0.5
c1cncc(Nc2nc(Nc3ccc(N4CCOCC4)cc3)c3ncn(C4CCCCC4)c3n2)c1	37.1*	0.1	-0.2	8.6
CCC(=O)NC(=S)NNC(=O)c1ccc(Br)cc1	-3.3	-0.3	-0.2	-10.2
Cc1onc(-c2c(Cl)cccc2Cl)c1C(=O)N1CCN(c2cccc(C(F)(F)F)c2)CC1	54.5*	1.4	0.1	16.4
CCn1nc(-c2ccc(C(F)(F)F)cc2)nc2c(=O)n(C)c(=O)nc1-2	-1.9	-8.4	-0.1	15.4
Cc1cc(NCCOc2ccccc2)nc(Nc2ccccc2)n1	8.5	1.4	-0.1	-0.3
CC(C)(C)c1ccc(C(=O)On2c(-c3ccc(C(C)(C)C)cc3)nc3ccccc3c2=O)cc1	37.9*	-0.5	-0.7	-4.1
CCC1CCc2c(sc(NC(=O)C3C4C=CC(C4)C3C(=O)O)c2C(=O)OC)C1 (configuration not stated)	56.5*	-1.0	-0.2	11.0
COC(=O)C1=C(C(=O)OC)SC(=C2C(=S)C(C)(C)N(C(=O)c3ccccc3-c3ccccc3)c3cc(C)ccc32)S1	-1.6	-0.8	0.3	60.7*
COc1ccc(CCNc2nc(Nc3ccncc3)nc3c2ncn3-c2ccsc2)cc1	42.5*	0.2	0.0	5.8
SMILES	TEAD-YAP inh	GPR151 activ	FBW7 act	MITF inh
COc1ccc(C2C(C#N)=C(N)Oc3c2sc2ccccc32)cc1[N+](=O)[O-] (configuration not stated)	15.4	-0.3	0.3	15.0
COc1ccc(NS(=O)(=O)c2c(C)nn(C)c2Cl)c(OC)c1	6.0	0.0	0.2	15.8
CCc1ccc(C(=O)On2c(-c3ccc(C(C)(C)C)cc3)nc3ccccc3c2=O)cc1	39.1*	-0.6	-0.6	-6.0
CCCCOc1cc2nc3c4cc(Br)ccc4n(CCC)c3nc2cc1OCCCC	6.2	-0.4	-0.2	6.4
O=c1c(=NNc2ccccc2)c(=O)c2ccccc12	-66.2	0.0	-0.4	-10.2
COc1ccc2c(c1)CCc1c(C(=O)Nc3cccc(O)c3)noc1-2	94.6*	-6.1	0.2	-6.3
O=C(Nc1ccc(Br)cn1)c1cccc2ccccc12	32.2*	-1.1	-0.1	-8.9
COc1ccc(C2NC(=O)NC(C)=C2C(N)=O)c2ccccc12 (configuration not stated)	-13.2	-0.7	-0.1	1.8
